# Laboratory results: PubChem BioAssay (NCATS)
# Inconclusive results are not listed. The source made the active and inactive calls. The call rests on the fitted dose curve; in most records, active means well fitted inhibition curve with a large enough effect; inconclusive means small, poorly fitted or top-dose-only effect; inactive means flat fitted curve, though single readings scatter.
# Test system: ATS95
# Assay: qHTS profiling for inhibitors of Plasmodium falciparum proliferation (AID 504749);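 further: 0% = DMSO vehicle and full inhibition = artemisinin control; nearly all actives have a fitted effect of over 60% in size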
# Conditions: P. falciparum in erythrocytes, SYBR Green DNA, 72 h; series mostly up to 28.7 µM; activity, negative = inhibition: at the top concentration
# In short: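 Each compound contacts P. falciparum-infected red blood cells for 72 h at 37 C; lysis buffer (Tris, EDTA, saponin, Triton X, SYBR Green I) is added and fluorescence measured next morning; values normalized to controls.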
Compound,"activity, negative = inhibition",Potency
O=C1OC(OC(=O)c2cccnc2Nc2cccc(C(F)(F)F)c2)c2ccccc21 (configuration not stated),0.857% (inactive),
O=c1cc[nH]c(=S)[nH]1,-1.1% (inactive),
Nc1ncnc2c1ncn2[C@@H]1O[C@H](CO)[C@@H](O)[C@H]1O,11.4% (inactive),
O=c1cc[nH]c(=O)[nH]1,5.44% (inactive),
CC(=O)Nc1ccc(/C=N/NC(N)=S)cc1,,inactive
CCn1cc(C(=O)O)c(=O)c2cnc(N3CCNCC3)nc21,1.97% [at 12.8 µM] (inactive),
CC1(C)OC(=O)NC1=O,2.69% (inactive),
CC1=C(/C=C/C(C)=C/C=C/C(C)=C/C(=O)O)C(C)(C)CCC1,-1.88% (inactive),
COc1cc(C)c(Cc2cnc(N)nc2N)cc1OC,-10.8% (inactive),
Oc1cccc(O)c1,7.64% (inactive),
CC(=O)CCC(=O)O,4.84% (inactive),
O=C(O)c1ccccc1-c1ccc(C(F)(F)F)cc1,7.75% (inactive),
O=C(O)CN1C(=O)c2cccc3cccc(c23)C1=O,-6.78% (inactive),
Cc1ncc(COP(=O)(O)O)c(C=O)c1O,-13.5% (inactive),
Cc1cc(O)cc2c1O[C@](C)(CCC[C@H](C)CCC[C@H](C)CCCC(C)C)CC2,2.97% (inactive),
Cc1cc(C(C#N)c2ccc(Cl)cc2)c(Cl)cc1NC(=O)c1cc(I)cc(I)c1O (configuration not stated),3.25% (inactive),

Compound,"activity, negative = inhibition",Potency
CC(C)(C)C(=O)NCCCC(=O)O,5.72% (inactive),
Cc1ccc(C(C)C)cc2c(C)ccc1-2,-5.46% (inactive),
Nc1ccc(S(=O)(=O)Nc2nccs2)cc1,-29.2% (inactive),
NC(=O)NNc1ccccc1,,inactive
C[C@H]1O[C@@H](n2cc(F)c(=O)[nH]c2=O)[C@H](O)[C@@H]1O,-1.35% (inactive),
COc1ccccc1O,8.21% (inactive),
Cc1cccc(Nc2cc(Cl)nc(SCC(=O)O)n2)c1C,1.06% (inactive),
Nc1ccc(S(=O)(=O)Nc2ccccc2)cc1,-0.967% (inactive),
CC(=O)NC(Cc1ccccc1)C(=O)O (configuration not stated),-2.64% (inactive),
NS(=O)(=O)c1cc2c(cc1Cl)NC(CSCc1ccccc1)=NS2(=O)=O,-11.7% [at 12.8 µM] (inactive),
CCCCCCCCCCCCCCCCCCOCC(O)CO (configuration not stated),2.76% (inactive),
O=C(O)c1ccccn1,6.45% (inactive),
O=C(O)CC(O)C(=O)O (configuration not stated),6.66% (inactive),
CC1=C(CC(=O)O)c2cc(F)ccc2/C1=C\c1ccc(S(C)=O)cc1 (configuration not stated),-0.343% (inactive),
COC(=O)C1=C(C)NC(C)=C(C(=O)OC)C1c1ccccc1[N+](=O)[O-],-6.29% (inactive),
O=C1O[C@H]([C@@H](O)CO)C(O)=C1O,20% (inactive),
